In PubChem BioAssay (NCATS):
Inconclusive results are not listed. A call without a number means that no potency is given here. Calls of active or inactive are those of the source. The call rests on the fitted dose curve.

Key:
[1] = Primary qHTS for inhibitors of SARS-S pseudo-typed particle cell entry (AID 1479145); further: nearly all actives have a fitted effect of over 45% in size
[2] = Primary qHTS for Huh7 cytotoxicity: counterscreen for inhibitors of MERS-S pseudotyped particle cell entry (AID 1479147)
[3] = Primary qHTS for inhibitors of MERS-S pseudo-typed particle cell entry (AID 1479149); further: nearly all actives have a fitted effect of over 60% in size
[4] = Primary qHTS for Vero E6 cytotoxicity: counterscreen for inhibitors of SARS-S pseudo-typed particle cell entry (AID 1479150)
Potency means the concentration at half of the fitted maximal effect.

Compound	Potency [1]	Potency [2]	Potency [3]	Potency [4]
CN(Cc1ccc(C(C)(C)C)cc1)Cc1cccc2ccccc12	inactive	inactive	inactive	inactive
CN(C)C(=S)SC(=S)N(C)C	1.41 µM (active)	3.16 µM (active)	1 µM (active)	2.82 µM (active)
Cc1cc(O)c(C(C)C)cc1Cl	inactive	inactive	inactive	inactive
CC(C)(Oc1ccc(CCNC(=O)c2ccc(Cl)cc2)cc1)C(=O)O	inactive	inactive	inactive	inactive
Cc1ccc(C(C)OC(=O)C2(C)CCC(C(=O)O)C2(C)C)cc1 (stereo not given)	inactive	inactive	inactive	inactive
Cc1cccc(N(C)C(=S)Oc2ccc3c(c2)C2CCC3C2)c1 (stereo not given)	inactive	inactive	inactive	inactive
Nc1ccc(S(=O)(=O)Nc2cnc3ccccc3n2)cc1	inactive	inactive	inactive	inactive
O=C1C(c2[nH]c3ccccc3c2O)=Nc2ccccc21	inactive	inactive	inactive	inactive
O=C1c2ccccc2C(=O)C1c1ccccc1	inactive	inactive	inactive	inactive
COc1cc(NS(=O)(=O)c2ccc(N)cc2)nc(OC)n1	inactive	inactive	inactive	inactive
CNC(=O)Oc1ccc2c(c1)[C@]1(C)CCN(C)[C@@H]1N2C	inactive	inactive	inactive	inactive
CC(C)(C)CC(=O)OCC(=O)[C@@]1(O)CC[C@H]2[C@@H]3CCC4=CC(=O)C=C[C@]4(C)[C@H]3[C@@H](O)C[C@@]21C	inactive	inactive	inactive	inactive
CC1(C)[C@@H]2CC[C@@]1(C)C(=O)C2	inactive	inactive	inactive	inactive
C[C@]12C=CC(=O)C=C1CC[C@H]1[C@@H]3C[C@@H](O)[C@](O)(C(=O)CO)[C@@]3(C)C[C@H](O)[C@@]12F	inactive	inactive	inactive	inactive
CC(C)NCC(O)COc1ccc(COCCOC(C)C)cc1 (stereo not given)	inactive	inactive	inactive	inactive
COc1cc(O)c(C(=O)c2ccccc2)cc1S(=O)(=O)O	inactive	inactive	inactive	inactive
C[C@]12CC[C@@H]3c4ccc(O)cc4CC[C@H]3[C@@H]1C[C@@H](O)[C@@H]2O	inactive	inactive	inactive	inactive
Cn1cnc2c1c(=O)[nH]c(=O)n2C	inactive	inactive	inactive	inactive
CCOC(=O)NNc1nncc2ccccc12	inactive	inactive	inactive	inactive
CC(=O)Oc1ccc2c(c1)CC[C@@H]1[C@@H]2CC[C@]2(C)[C@@H](O)CC[C@@H]12	inactive	inactive	inactive	inactive
O=Cc1ccccc1C=O	inactive	inactive	inactive	inactive
FC(F)(F)C(Cl)Br (stereo not given)	inactive	inactive	inactive	inactive
Oc1cccc(-c2c3nc(c(-c4cccc(O)c4)c4ccc([nH]4)c(-c4cccc(O)c4)c4nc(c(-c5cccc(O)c5)c5ccc2[nH]5)CC4)C=C3)c1	inactive	inactive	inactive	inactive
C=CCCCCCCCCC(=O)O	inactive	inactive	inactive	inactive
C[C@H]1NCc2cc(-c3ccc4c(=O)c(C(=O)O)cn(C5CC5)c4c3OC(F)F)ccc21	inactive	inactive	inactive	inactive
